Source: PubChem BioAssay (EPA / NIEHS)
Where “and” joins values, the source holds several entries; their conditions need not be identical. Identical values can stand only once. Inconclusive results are not listed. The source holds several records for some structures; these can differ, active in one and inactive in another. Calls of active or inactive are those of the source. How the source made its calls: active means hit-call score of the fitted dose curve at least 0.9, where 1 is the maximum; inconclusive means response in the unintended direction; inactive means score below 0.9.

Legend:
[1] = ATG_M_06_XSP2: Attagene TRANS-FACTORIAL Multi-Species (XSP2) HepG2 Assay for M06 Transcription Factor (Internal Marker) (AID 2283811);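 further: internal background marker reporter mRNA measured by RT-PCR and capillary electrophoresis; hits are increases in signal above the DMSO baseline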
Summary of the method: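 HepG2 cells transiently transfected with GAL4-UAS multi-reporter constructs, dosed 24 h with 3 nM 6-alpha-fluorotestosterone plus 1.5 nM norgestrel present to stimulate androgen receptor. Reporter mRNA quantified by RT-PCR, 6-FAM labelling, HpaI digestion and capillary electrophoresis; gain-of-signal fitted versus DMSO baseline.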

[2] = test system: turtle Estrogen Receptor (ERa), gene 101933533; assay: ATG_trERa_XSP2: Attagene TRANS-FACTORIAL Multi-Species (XSP2) HepG2 Assay for turtle Estrogen Receptor (ERa) (AID 2283812);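 further: human HepG2 liver cells transiently expressing turtle ERa-Gal4 chimeric receptor; actives raise reporter signal above DMSO so AC50 reflects agonist activity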
Summary of the method: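 HepG2 cells transiently transfected with GAL4-UAS reporter units expressing turtle ERa-Gal4 chimera. Reporter mRNA measured after 24 h dosing by RT-PCR, fluorescent labelling and capillary electrophoresis; gain of signal fitted versus DMSO.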

[3] = biological target: Estrogen receptor beta (Homo sapiens) (UniProt Q92731); assay: ATG_hERb_XSP2: Attagene TRANS-FACTORIAL Multi-Species (XSP2) HepG2 Assay for human Estrogen Receptor (ERb) (AID 2283813);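 further: actives raise reporter mRNA above DMSO so AC50 reflects agonist induction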
Chain of Estrogen receptor beta (Homo sapiens) (Q92731 whole entry, looked up, the tested form may be a part): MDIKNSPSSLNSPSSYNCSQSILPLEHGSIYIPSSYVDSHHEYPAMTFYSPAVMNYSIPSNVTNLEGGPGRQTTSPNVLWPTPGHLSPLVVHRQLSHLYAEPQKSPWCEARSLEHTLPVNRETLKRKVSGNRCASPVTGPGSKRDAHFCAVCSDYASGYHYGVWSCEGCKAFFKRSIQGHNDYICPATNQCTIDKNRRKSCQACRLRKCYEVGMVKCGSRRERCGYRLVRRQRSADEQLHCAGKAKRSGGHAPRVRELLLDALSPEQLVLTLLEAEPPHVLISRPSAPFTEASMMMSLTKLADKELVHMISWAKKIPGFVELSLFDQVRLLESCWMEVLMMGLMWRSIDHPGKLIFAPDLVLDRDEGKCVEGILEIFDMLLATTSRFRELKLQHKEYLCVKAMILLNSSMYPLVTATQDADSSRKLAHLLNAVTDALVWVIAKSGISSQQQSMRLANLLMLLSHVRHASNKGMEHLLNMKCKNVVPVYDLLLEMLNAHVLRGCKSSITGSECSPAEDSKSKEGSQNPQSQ
Summary of the method: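 HepG2 cells transiently transfected with GAL4-UAS reporter units and chimeric human ERb-Gal4, 24 h exposure. Reporter mRNA quantified by RT-PCR with FAM labelling, HpaI digestion and capillary electrophoresis; gain of signal versus DMSO.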

[4] = biological target: GAL4 Transcription Factor (Internal Marker), GAL4 (gene 855828) (UniProt P04386); assay: ATG_GAL4_XSP2: Attagene TRANS-FACTORIAL Multi-Species (XSP2) HepG2 Assay for GAL4 Transcription Factor (Internal Marker) (AID 2283814);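 further: GAL4 reporter mRNA background control in MRTU transfected cells not a receptor target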
Chain of GAL4 Transcription Factor (Internal Marker), GAL4 (gene 855828) (P04386 whole entry, looked up, the tested form may be a part): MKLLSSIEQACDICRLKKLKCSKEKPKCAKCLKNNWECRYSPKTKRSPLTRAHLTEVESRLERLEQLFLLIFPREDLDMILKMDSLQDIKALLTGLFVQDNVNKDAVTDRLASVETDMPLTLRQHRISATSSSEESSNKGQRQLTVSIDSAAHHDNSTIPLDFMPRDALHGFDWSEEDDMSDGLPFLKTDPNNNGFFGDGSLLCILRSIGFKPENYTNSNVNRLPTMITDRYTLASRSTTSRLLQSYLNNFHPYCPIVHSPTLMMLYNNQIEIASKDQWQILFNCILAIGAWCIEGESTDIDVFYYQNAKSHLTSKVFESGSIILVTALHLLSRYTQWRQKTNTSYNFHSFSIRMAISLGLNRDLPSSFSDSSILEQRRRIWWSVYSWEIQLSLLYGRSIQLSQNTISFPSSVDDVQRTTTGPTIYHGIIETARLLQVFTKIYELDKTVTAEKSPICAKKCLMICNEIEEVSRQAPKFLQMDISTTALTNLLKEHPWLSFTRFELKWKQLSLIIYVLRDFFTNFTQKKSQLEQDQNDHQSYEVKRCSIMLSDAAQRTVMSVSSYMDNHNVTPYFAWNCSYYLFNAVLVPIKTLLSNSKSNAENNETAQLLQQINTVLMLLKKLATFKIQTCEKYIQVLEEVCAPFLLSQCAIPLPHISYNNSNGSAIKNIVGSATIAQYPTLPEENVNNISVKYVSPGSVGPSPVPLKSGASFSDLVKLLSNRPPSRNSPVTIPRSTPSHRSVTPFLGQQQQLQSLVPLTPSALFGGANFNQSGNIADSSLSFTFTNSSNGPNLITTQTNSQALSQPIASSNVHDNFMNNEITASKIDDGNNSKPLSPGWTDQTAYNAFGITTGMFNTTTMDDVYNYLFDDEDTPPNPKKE
Summary of the method: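 HepG2 cells transiently transfected with GAL4-UAS reporter units, stimulated with 3 nM 6-alpha-fluorotestosterone plus 1.5 nM norgestrel, dosed 24 h. Reporter mRNA by RT-PCR/capillary electrophoresis; gain-of-signal fit versus DMSO, background control.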

[5] = biological target: human Thyroid hormone Receptor beta (TRb), THRB (gene 7068) (UniProt P10828); assay: ATG_hTRb_XSP1: Attagene TRANS-FACTORIAL Multi-Species (XSP1) HepG2 Assay for human Thyroid hormone Receptor beta (TRb) (AID 2283808)
Chain of human Thyroid hormone Receptor beta (TRb), THRB (gene 7068) (P10828 whole entry, looked up, the tested form may be a part): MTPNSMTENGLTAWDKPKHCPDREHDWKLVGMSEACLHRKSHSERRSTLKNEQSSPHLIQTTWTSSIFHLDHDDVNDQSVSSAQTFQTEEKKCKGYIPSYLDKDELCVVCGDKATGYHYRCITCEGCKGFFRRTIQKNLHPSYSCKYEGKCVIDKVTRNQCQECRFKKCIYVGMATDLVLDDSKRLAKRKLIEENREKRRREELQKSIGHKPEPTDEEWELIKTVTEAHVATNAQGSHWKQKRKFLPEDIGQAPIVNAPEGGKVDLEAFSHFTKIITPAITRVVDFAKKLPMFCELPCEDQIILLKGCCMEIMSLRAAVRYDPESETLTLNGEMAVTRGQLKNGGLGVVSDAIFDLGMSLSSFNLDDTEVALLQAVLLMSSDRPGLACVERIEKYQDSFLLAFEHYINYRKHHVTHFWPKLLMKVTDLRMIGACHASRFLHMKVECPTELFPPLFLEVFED
Summary of the method: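 HepG2 cells transiently transfected with reporter units driving GAL4-UAS reporters for chimeric NR-Gal4 proteins; 24 h chemical exposure with 3 nM 6-alpha-fluorotestosterone present. Reporter mRNA quantified by RT-PCR and capillary electrophoresis, gain of signal versus DMSO.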

[6] = ATG_XTT_Cytotoxicity_XSP1: Cytotoxicity Assessment in the Attagene TRANS-FACTORIAL Multi-Species (XSP1) HepG2 Assay (AID 2283810)
Summary of the method: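 XTT viability readout taken at 24 hours post-dosing in HepG2 liver cells co-treated with 3 nM 6-alpha-fluorotestosterone. Signal loss relative to DMSO controls reflects cytotoxicity.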

[7] = test system: zebrafish Peroxisome Proliferator-activated Receptor gamma (PPARg), gene 557037; assay: ATG_zfPPARg_XSP1: Attagene TRANS-FACTORIAL Multi-Species (XSP1) HepG2 Assay for zebrafish Peroxisome Proliferator-activated Receptor gamma (PPARg) (AID 2283801)
Summary of the method: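 HepG2 cells transiently transfected with GAL4-UAS reporter units including a zebrafish PPARg–GAL4 chimera, dosed 24 h with 3 nM 6-alpha-fluorotestosterone present. Reporter mRNA quantified by RT-PCR, FAM labelling, HpaI digestion and capillary electrophoresis; induction versus DMSO.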

[8] = biological target: Nuclear receptor subfamily 1 group I member 2 (Mus musculus) (UniProt O54915); assay: ATG_mPXR_XSP1: Attagene TRANS-FACTORIAL Multi-Species (XSP1) HepG2 Assay for mouse Pregnane X Receptor (PXR) (AID 2283803)
Chain of Nuclear receptor subfamily 1 group I member 2 (Mus musculus) (O54915 whole entry, looked up): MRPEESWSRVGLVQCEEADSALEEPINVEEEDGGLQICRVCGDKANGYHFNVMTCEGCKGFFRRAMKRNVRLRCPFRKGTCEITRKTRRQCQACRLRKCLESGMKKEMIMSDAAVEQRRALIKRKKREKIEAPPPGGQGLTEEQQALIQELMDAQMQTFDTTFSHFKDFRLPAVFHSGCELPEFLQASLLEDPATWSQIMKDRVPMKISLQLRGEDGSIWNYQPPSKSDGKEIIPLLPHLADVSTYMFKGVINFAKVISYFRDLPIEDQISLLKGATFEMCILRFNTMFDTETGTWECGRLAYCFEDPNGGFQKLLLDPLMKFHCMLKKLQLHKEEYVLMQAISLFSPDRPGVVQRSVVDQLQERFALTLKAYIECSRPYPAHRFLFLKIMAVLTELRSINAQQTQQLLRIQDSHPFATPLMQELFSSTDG
Method: ATG_XSP1_multi-species_TRANS is a cell-based, multiplexed assay created by modifying the existing Attagene TRANS-FACTORIAL system to include a panel of nuclear receptors from some or all the following species: human (Homo sapiens), mouse (Mus musculus), frog (Xenopus laevis), zebrafish (Danio rerio), chicken (Gallus gallus), and turtle (Chrysemys picta). The ECOTOX-FACTORIAL format uses HepG2, a human liver cell line, with measurements taken at 24 hours after chemical dosing in a 24-well plate. Xsp1 included 3 nM 6-alpha-fluorotestosterone to partially stimulate the androgen receptor.ATG_mPXR_XSP1 is one of 29 assay components measured or calculated from the ATG_XSP1_multi-species_TRANS assay. It is designed to make measurements of mRNA induction, a form of inducible reporter, as detected with fluorescence intensity signals by Reverse transcription polymerase chain reaction (RT-PCR) and Capillary electrophoresis technology.The assay endpoint ATG_mPXR_XSP1 was analyzed in the positive analysis fitting direction relative to DMSO as the negative control and baseline of activity. […] Furthermore, this assay endpoint can be referred to as a primary readout, because this assay has produced multiple assay endpoints where this one serves a reporter gene function. […]

[9] = test system: turtle Thyroid Hormone Receptor, alpha (TRa), gene 101949057; assay: ATG_trTRa_XSP1: Attagene TRANS-FACTORIAL Multi-Species (XSP1) HepG2 Assay for turtle Thyroid Hormone Receptor, alpha (TRa) (AID 2283806)
Summary of the method: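 HepG2 cells transiently transfected with GAL4-UAS reporter units and chimeric receptor-Gal4 constructs, with 3 nM 6-alpha-fluorotestosterone present. Reporter mRNA was quantified 24 h after dosing by RT-PCR, 6-FAM labelling and capillary electrophoresis; gain of signal versus DMSO.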

[10] = biological target: zebrafish Thyroid Hormone Receptor beta (TRb), thrb (gene 30607) (UniProt Q9PVE4); assay: ATG_zfTRb_XSP1: Attagene TRANS-FACTORIAL Multi-Species (XSP1) HepG2 Assay for zebrafish Thyroid Hormone Receptor beta (TRb) (AID 2283809)
Chain of zebrafish Thyroid Hormone Receptor beta (TRb), thrb (gene 30607) (Q9PVE4 whole entry, looked up, the tested form may be a part): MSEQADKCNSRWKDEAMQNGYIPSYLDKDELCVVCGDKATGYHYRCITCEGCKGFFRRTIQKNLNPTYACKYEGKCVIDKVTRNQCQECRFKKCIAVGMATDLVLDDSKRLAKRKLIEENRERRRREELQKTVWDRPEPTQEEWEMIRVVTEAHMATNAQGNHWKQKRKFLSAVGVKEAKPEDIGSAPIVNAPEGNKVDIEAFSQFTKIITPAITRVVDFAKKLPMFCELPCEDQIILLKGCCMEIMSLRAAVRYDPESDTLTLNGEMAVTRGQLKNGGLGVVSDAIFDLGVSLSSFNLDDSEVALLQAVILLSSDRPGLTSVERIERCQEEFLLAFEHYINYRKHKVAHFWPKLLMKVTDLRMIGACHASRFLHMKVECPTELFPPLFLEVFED
Summary of the method: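 HepG2 cells transiently transfected with multiplexed GAL4-UAS reporter units expressing chimeric zebrafish TRb–Gal4. Dosed 24 h with 3 nM 6-alpha-fluorotestosterone present; reporter mRNA measured by RT-PCR, HpaI digestion and capillary electrophoresis; gain of signal versus DMSO.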

O=c1cc(-c2ccccc2)oc2cc(O)cc(O)c12
outcome [1]: inactive | AC50 [2]: 9.68 µM (active) and 2.6 µM (active) | AC50 [3]: 42.2 µM (active) and 2.03 µM (active)

CCCCCCCCCCCCN
AC50 [2]: 44.3 µM (active) | outcome [4]: inactive

O=C(Oc1ccccc1)c1ccc(O)cc1
AC50 [2]: 30.6 µM (active) | outcome [2]: inactive | AC50 [3]: 6.15 µM (active) | outcome [3]: inactive | outcome [4]: inactive

CN(CCOc1ccc(CC2SC(=O)NC2=O)cc1)c1ccccn1 (centres undefined)
outcome [5]: inactive | outcome [6]: inactive | outcome [1]: inactive

CN(C)C(=N)N=C(N)N
outcome [7]: inactive | AC50 [8]: 64.4 µM (active) | outcome [9]: inactive | outcome [10]: inactive | outcome [6]: inactive | outcome [4]: inactive
